Values joined by “and” are separate entries in the source; they are usually repeats but may differ in a detail not shown here. Equal entries are not always repeated. The source holds several records for some structures; these can differ, active in one and inactive in another. Active and inactive are the calls of the source. How the source made its calls: active means hit-call score of the fitted dose curve at least 0.9, where 1 is the maximum; inactive means score below 0.9.

The experiment can be described thus: CCTE_Mundy_HCI_Cortical_Synap_Neur_Matur_NeuriteSpotCountPerNeuron: CCTE's Synaptogenesis and Neurite Maturation Assay in rat cortical cells for Neurite Spot Count per Neuron Count, Mundy Lab (AID 2284215). The procedure: CCTE_Mundy_HCI_Cortical_Synap&Neurite_Matur is a multiplexed, cell-based-readout assay that uses rat primary cortical cells with measurements taken at 288.33 hours after chemical dosing in a microplate: 96-well plate.CCTE_Mundy_HCI_Cortical_Synap_Neur_Matur_NeuriteSpotCountPerNeuron is one of eight components of the CCTE_Mundy_HCI_Cortical_Synap&Neurite_Matur assay. It measures synaptogenesis and neurite maturation related to number of neurite-associated synapses (synaptophysin puncta) per neuron using High Content Imaging of fluorescently labelled markers.[…] Using a type of morphology reporter, loss -of-signal activity can be used to understand developmental effects.
Cells are plated onto 96 well plates and allowed 2 hr for attachment to the substrate. At days in vitro (DIV) 5, Cytosine Arabinoside (AraC) is added to arrest glial cell growth. Chemicals are dosed and a media change is performed at DIV 7 of differentiation and is continued through DIV 12 when the experiment is terminated. Cells are fixed with […] and Hoechst Dye. Cells are stained using Millipore Mouse anti-MAP2MAB3418 (1:800) and Millipore Rabbit anti-Synaptophysinsc-1750 (1:250) primary antibodies and Alexa Fluor-488 goat anti-mouse and AlexaFluor-546 goat anti-rabbit secondary antibodies to label neuronal cell nuclei, synapses and neurites. A Cellomics ArrayScan VTi HCS Reader is used for automated image acquisition and analysis of neurite outgrowth.
One may read the AC50 as the midpoint of the concentration-response curve, whichever way the signal moves. `CCOC(=O)CC(SP(=S)(OC)OC)C(=O)OCC` (stereo not drawn): the compound was called inactive and the AC50 is 50 µM (active).

For `N#Cc1nn(-c2c(Cl)cc(C(F)(F)F)cc2Cl)c(N)c1S(=O)C(F)(F)F` (stereo not drawn), the AC50 is 3.22 µM (active).

As to `CCCCOC(=O)c1ccccc1C(=O)OCCCC`, the AC50 is 50 µM (active).

Regarding `COP(=S)(OC)Oc1nc(Cl)c(Cl)cc1Cl`, the AC50 is 20.7 µM (active).

For the compound `CN(C)C(=S)SSC(=S)N(C)C`, the half-maximal activity concentration (AC50) is 0.0745 µM (active).

As to `COC(=O)N(OC)c1ccccc1COc1ccn(-c2ccc(Cl)cc2)n1`, the half-maximal activity concentration (AC50) was 0.0537 µM (active).

For the compound `CCCCNC(=O)n1c(NC(=O)OC)nc2ccccc21`, the result was inactive.

For the compound `Cc1ccc(-c2c(Cl)nc(C#N)n2S(=O)(=O)N(C)C)cc1`, the half-maximal activity concentration (AC50) is 70.3 µM (active).

Regarding `C=CC1(C)OC(=O)N(c2cc(Cl)cc(Cl)c2)C1=O` (stereo not drawn), the compound was called inactive.

Take `CNC(=O)ON=CC(C)(C)SC`: the call was inactive.

On to `CO/C=C(/C(=O)OC)c1ccccc1Oc1cc(Oc2ccccc2C#N)ncn1`, for which the half-maximal activity concentration (AC50) is 2.75 µM (active).

As for `CCOc1cc(Oc2ccc(C(F)(F)F)cc2Cl)ccc1[N+](=O)[O-]`, the concentration at half-maximal activity (AC50) is 11.6 µM (active).

Turning to `CC(C)(C)c1ccc(CSc2cnn(C(C)(C)C)c(=O)c2Cl)cc1`, the AC50 is 0.000469 µM (active).

Take `C=CCC1=C(C)C(OC(=O)C2C(C=C(C)C)C2(C)C)CC1=O` (stereo not drawn): the compound was called inactive.

Turning to `CCCCC(CC)COC(=O)c1ccccc1C(=O)OCC(CC)CCCC` (stereo not drawn), the half-maximal activity concentration (AC50) was 5.47 µM (active) and 3.59 µM (active).

In the case of `C=CCC1=C(C)[C@@H](OC(=O)[C@@H]2[C@@H](C=C(C)C)C2(C)C)CC1=O`, the AC50 was 22.1 µM (active).

Turning to `COP(N)(=O)SC` (stereo not drawn), the compound was called inactive.

(Values after PubChem BioAssay (EPA / NIEHS).)
